Results published in PubChem BioAssay.
For part of these data: Results with a measured potency or affinity are listed apart. The source made the active and inactive calls.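 The calls were made as follows, unless noted: active = calcium signal ratio cut to more than 3 SD under the fully stimulated control mean yet still positive, in both repeats and the primary screen; inactive = the rest.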

How the values were obtained:
[1] = test system: TRPC4 beta (transient receptor potential cation channel C4), mouse; experiment: activators of mouse TRPC4 channel, confirmation, cell-based, Fluo4 calcium, HEK293 TRPC4beta/mu-opioid, duplicates, 10 µM (AID 2426;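 active = fluorescence ratio normalized to control raised more than 50% in primary screen plus both repeat runs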;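 as to activation: percent rise of integrated ratio over buffer wells lacking compound which define 0%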); conditions: Fluo4 calcium fluorescence, at 10 µM; active compounds read high
[2] = test system: transient receptor potential cation channel C4 beta (TRPC4), mouse; experiment: activators of mouse TRPC4 channel, confirmation, cell-based, second round, Fluo4, HEK293 TRPC4beta/mu-opioid, 1 µM (AID 2461;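 active = primary screen active and over 50% activation in each of two duplicate runs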;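 as to activation: 0% = wells without test compound as baseline of integrated fluorescence ratio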); conditions: Fluo4 calcium fluorescence, at 1 µM; active compounds read high
[3] = test system: TRPC4 (transient receptor potential cation channel C4 beta), mouse; experiment: positive allosteric modulators of mouse TRPC4, confirmation, cell-based, second round, Fluo-4, HEK293 TRPC4beta/mu-opioid, 1 µM (AID 2554;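 active = primary screen hit whose fluorescence ratio, in both repeats, exceeds the weak agonist control mean by 3 SD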); conditions: DAMGO EC20, Fluo-4 calcium flux, at 1 µM; active compounds read high
[4] = test system: TRPC4 beta (transient receptor potential cation channel C4), mouse; experiment: positive allosteric modulators of mouse TRPC4, confirmation, cell-based, Fluo-4, HEK293 TRPC4beta/mu-opioid (AID 2555;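 active = primary screen hit whose calcium fluorescence ratio, in both repeats, exceeds the weak agonist control mean by 3 SD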); conditions: DAMGO EC20, Fluo-4 calcium flux, at 10 µM; active compounds read high
[5] = target: Short transient receptor potential channel 4 (Mus musculus) (UniProt Q9QUQ5); experiment: inhibitors of mouse TRPC4 channel, confirmation, cell-based, Fluo4, HEK293 TRPC4beta/mu-opioid (AID 2636;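 active = calcium signal cut by more than 3 SD below the full-agonist control yet still positive, in both repeats and the earlier primary screen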); conditions: DAMGO, Fluo4 calcium flux, at 10 µM; active compounds read high
Chain of Short transient receptor potential channel 4 (Mus musculus) (Q9QUQ5 whole entry, looked up): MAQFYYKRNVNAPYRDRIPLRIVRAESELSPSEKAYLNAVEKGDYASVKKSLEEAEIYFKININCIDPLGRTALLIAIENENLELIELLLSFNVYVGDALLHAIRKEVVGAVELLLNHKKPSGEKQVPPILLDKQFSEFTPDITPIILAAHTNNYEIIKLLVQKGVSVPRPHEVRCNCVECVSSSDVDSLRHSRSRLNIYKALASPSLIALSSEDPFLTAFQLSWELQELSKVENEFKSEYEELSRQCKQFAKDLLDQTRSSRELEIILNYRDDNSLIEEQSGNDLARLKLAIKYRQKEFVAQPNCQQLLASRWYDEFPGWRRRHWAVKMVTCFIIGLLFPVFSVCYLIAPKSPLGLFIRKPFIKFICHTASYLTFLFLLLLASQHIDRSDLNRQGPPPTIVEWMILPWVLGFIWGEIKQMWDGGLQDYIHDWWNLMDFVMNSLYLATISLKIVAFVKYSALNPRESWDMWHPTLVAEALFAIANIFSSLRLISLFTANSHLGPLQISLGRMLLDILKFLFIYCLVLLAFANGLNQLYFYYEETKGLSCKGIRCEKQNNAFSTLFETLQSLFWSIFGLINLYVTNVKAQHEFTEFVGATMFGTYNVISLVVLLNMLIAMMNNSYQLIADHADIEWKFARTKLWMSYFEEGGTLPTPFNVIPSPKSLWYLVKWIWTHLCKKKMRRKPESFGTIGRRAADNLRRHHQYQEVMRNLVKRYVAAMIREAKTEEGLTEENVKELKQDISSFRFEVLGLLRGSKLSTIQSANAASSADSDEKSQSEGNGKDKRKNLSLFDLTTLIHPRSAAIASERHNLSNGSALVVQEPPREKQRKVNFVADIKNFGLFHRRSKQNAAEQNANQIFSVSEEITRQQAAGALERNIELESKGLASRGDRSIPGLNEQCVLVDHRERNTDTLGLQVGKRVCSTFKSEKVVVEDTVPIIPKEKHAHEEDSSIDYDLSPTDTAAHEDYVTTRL

[6] = target: Short transient receptor potential channel 4 (Mus musculus) (UniProt Q9QUQ5); experiment: inhibitors of mouse TRPC4 channel, confirmation, cell-based, second round, Fluo4, HEK293 TRPC4beta/mu-opioid, 1 µM (AID 2637); conditions: Fluo4 calcium flux, DAMGO, at 1 µM; active compounds read high
[7] = target: Short transient receptor potential channel 4 (Mus musculus) (UniProt Q9QUQ5); experiment: TRPC4 positive allosteric modulators, dose response, cell-based, HEK293 TRPC4/mu-opioid, Fluo-4 calcium, EC20 DAMGO (AID 434941;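 active = earlier screen potentiator hit that boosts the TRPC4 ion channel at some dose, with a dose response; inactive = no potentiation, no dose response, or not a prior hit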;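 also: calcium entry triggered by an EC20 dose of DAMGO at the co-expressed mu-opioid receptor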)
[8] = target: Short transient receptor potential channel 4 (Mus musculus) (UniProt Q9QUQ5); experiment: mouse TRPC4 channel inhibitors, dose response, cell-based, HEK293 TRPC4/mu-opioid, Fluo-4 calcium (AID 434942;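 active = primary screen inhibitor hit that blocks the TRPC4 channel at some tested dose, yielding a dose curve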)
[9] = target: Short transient receptor potential channel 6 (Mus musculus) (UniProt Q61143); experiment: inhibition of mouse TRPC6 channel, confirmation, selectivity assay for TRPC4 inhibitor project, cell-based, HEK293, membrane potential dye, duplicate (AID 434948;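 active = active in primary screen and both duplicates, each dropping signal beyond three positive-control SD with fluorescence still positive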); conditions: HEK293 TRPC6, membrane potential dye fluorescence, at 10 µM, stimulated with maximal-effect acetylcholine; active compounds read high
Chain of Short transient receptor potential channel 6 (Mus musculus) (Q61143 whole entry, looked up): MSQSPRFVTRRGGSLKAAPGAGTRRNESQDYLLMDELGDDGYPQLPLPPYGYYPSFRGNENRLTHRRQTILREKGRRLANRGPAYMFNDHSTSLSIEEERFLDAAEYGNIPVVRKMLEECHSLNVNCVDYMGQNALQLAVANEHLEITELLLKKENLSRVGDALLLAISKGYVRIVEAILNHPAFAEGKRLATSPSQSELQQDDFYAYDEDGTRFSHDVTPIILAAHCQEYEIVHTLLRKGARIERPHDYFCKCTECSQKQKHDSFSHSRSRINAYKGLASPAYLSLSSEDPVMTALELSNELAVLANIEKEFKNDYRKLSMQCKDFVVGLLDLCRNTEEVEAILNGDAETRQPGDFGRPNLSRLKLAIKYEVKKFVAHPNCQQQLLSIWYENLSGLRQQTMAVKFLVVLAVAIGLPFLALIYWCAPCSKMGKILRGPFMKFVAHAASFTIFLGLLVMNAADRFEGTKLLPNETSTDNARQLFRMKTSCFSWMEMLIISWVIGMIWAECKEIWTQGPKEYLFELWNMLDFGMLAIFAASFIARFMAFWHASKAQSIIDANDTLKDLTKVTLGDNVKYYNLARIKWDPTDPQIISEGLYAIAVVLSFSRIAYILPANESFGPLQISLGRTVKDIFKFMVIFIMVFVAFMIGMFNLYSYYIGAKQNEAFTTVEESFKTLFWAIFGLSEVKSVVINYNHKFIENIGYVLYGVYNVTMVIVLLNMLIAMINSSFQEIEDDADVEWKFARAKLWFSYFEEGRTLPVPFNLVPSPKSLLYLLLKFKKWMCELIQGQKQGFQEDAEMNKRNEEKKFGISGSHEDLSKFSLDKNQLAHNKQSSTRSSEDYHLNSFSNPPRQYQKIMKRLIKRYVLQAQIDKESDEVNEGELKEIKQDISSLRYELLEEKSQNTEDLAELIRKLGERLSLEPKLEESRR

[10] = target: Short transient receptor potential channel 6 (Mus musculus) (UniProt Q61143); experiment: activation of mouse TRPC6 channel, confirmation, selectivity assay for TRPC4 activator project, cell-based, HEK293, membrane potential dye, duplicate (AID 434950;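 active = membrane potential signal rise above negative control mean plus 3 SD in both duplicates, also active in the earlier TRPC4 screen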;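 as to activation: 0% = buffer only wells and 100% = acetylcholine maximal-effect wells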); conditions: HEK293 TRPC6, membrane potential fluorescence, at 10 µM; active compounds read high
[11] = target: Short transient receptor potential channel 6 (Mus musculus) (UniProt Q61143); experiment: TRPC6 potentiation by TRPC4 potentiator hits, confirmation, selectivity assay for TRPC4 potentiator project, HEK293 cells, membrane potential dye, duplicate (AID 434952;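 active = compound raising the membrane signal above positive-control mean plus 3 SD in both repeats, and a primary screen hit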); conditions: HEK293 TRPC6, membrane potential dye fluorescence, at 10 µM, maximal acetylcholine added after compound; active compounds read high
[12] = target: Short transient receptor potential channel 4 (Mus musculus) (UniProt Q9QUQ5); experiment: calcium flux activators in TRPC4/5HT1a cells, counter-screen for TRPC4 activator project, cell-based, second counter screen, HEK293 TRPC4/5HT1a, Fluo-4 (AID 434977;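 active = calcium signal rise above buffer-control mean plus 5 SD in both duplicates, and also a hit in the primary screen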;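 as to activation: plate controls were assay buffer for no effect and maximal serotonin response for full effect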); conditions: Fluo-4 calcium flux, at 10 µM; active compounds read high
[13] = calcium flux inhibitors in TRPC4/5HT1a cells, confirmation, counter-screen for TRPC4 inhibitor project, cell-based, second counter screen, HEK293 TRPC4/5HT1a, Fluo-4 (AID 434978;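 active = primary screen active whose calcium signal fell more than 3 SD beyond the full-serotonin control mean in both duplicate plates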;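 also: serotonin given first at submaximal then at maximal dose after compound preincubation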); conditions: Fluo-4 calcium flux, at 10 µM, serotonin added to trigger calcium flux; active compounds read high
[14] = test system: TRPC4 (mouse), co-expressed with 5HT1a in HEK293; experiment: calcium flux potentiators in TRPC4/5HT1a cells, confirmation, counter-screen for TRPC4 potentiator project, cell-based, second counter screen, HEK293 TRPC4/5HT1a, Fluo-4 (AID 434979;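 active = signal rise over 3 SD above mean of control wells given weak agonist, in both repeats and first screen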); conditions: Fluo-4 calcium flux, at 10 µM, serotonin added at its EC20 dose; active compounds read high
[15] = calcium flux activation in mu-opioid HEK293 cells, confirmation, counter-screen for TRPC4 activator project, cell-based, HEK293 mu-opioid receptor line (AID 449723;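 active = hit in primary screen, with calcium signal over 5 SD above buffer well mean in both duplicates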;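 also: counter screen cells carry the mu-opioid receptor alone and lack TRPC4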); conditions: Fluo-4 calcium fluorescence, at 10 µM; active compounds read high
[16] = calcium flux enhancement in mu-opioid HEK293 cells, confirmation, counter-screen for TRPC4 allosteric potentiator project, cell-based, HEK293 mu-opioid receptor line (AID 449724;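 active = calcium signal rise more than 3 SD above the low-dose agonist control mean, in both duplicate plates and the primary screen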); conditions: Fluo-4 calcium flux, at 10 µM, compound added before EC20 DAMGO stimulus; active compounds read high

Cc1cccc(C)c1OCC(O)CN (stereo not given)
active: activation [1] 90% | activation [10] 30.5% | activation [12] 20.1%
inactive: outcome [2] | outcome [3] | outcome [4] | outcome [5] | outcome [6] | outcome [7] | outcome [8] | outcome [9] | outcome [11] | outcome [13] | outcome [14] | outcome [15] | outcome [16]

CN(CCOc1ccc(Cl)cc1)CC(O)c1ccccc1 (stereo not given)
active: activation [1] 76% | activation [10] 52.5% | activation [12] 13.9%
inactive: outcome [2] | outcome [3] | outcome [4] | outcome [5] | outcome [6] | outcome [7] | outcome [8] | outcome [9] | outcome [11] | outcome [13] | outcome [14] | outcome [15] | outcome [16]

O=C(c1sc2ccccc2c1Cl)N(Cc1ccco1)C1CCS(=O)(=O)C1 (stereo not given)
inactive: outcome [2] | outcome [3] | outcome [4] | outcome [5] | outcome [6] | outcome [7] | outcome [8] | outcome [9] | outcome [11] | outcome [12] | outcome [13] | outcome [14] | outcome [15] | outcome [16]
active: activation [1] 198% | activation [10] 57.5%

CN(C)C(CNC(=O)C1CC(=O)N(Cc2ccccc2)C1)c1ccccc1 (stereo not given)
inactive: outcome [2] | outcome [3] | outcome [4] | outcome [5] | outcome [6] | outcome [7] | outcome [8] | outcome [9] | outcome [10] | outcome [11] | outcome [12] | outcome [13] | outcome [14] | outcome [15] | outcome [16]
active: activation [1] 90%

O=C1/C(=C\c2cc(Cl)c(O)c(Cl)c2)SC(=S)N1Cc1ccccc1
active: activation [1] 118% | potentiation [4] 43% | activation [10] 1320% | potentiation, percent of control [11] 640% | activation [12] 105% | potentiation [14] 27.4% | activation [15] 248% | activation [16] 3240%
inactive: outcome [2] | outcome [3] | outcome [5] | outcome [6] | outcome [7] | outcome [8] | outcome [9] | outcome [13]

CCN(c1ccccc1)S(=O)(=O)c1ccc(C(=O)N(CCCN(C)C)c2nc3cc4c(cc3s2)OCO4)cc1
inactive: outcome [2] | outcome [3] | outcome [4] | outcome [5] | outcome [6] | outcome [7] | outcome [8] | outcome [9] | outcome [10] | outcome [11] | outcome [12] | outcome [13] | outcome [14] | outcome [15] | outcome [16]
active: activation [1] 99%

CN(C)CCCN(C(=O)c1ccc(S(=O)(=O)N2CCOCC2)cc1)c1nc2ccc(F)cc2s1
inactive: outcome [2] | outcome [3] | outcome [4] | outcome [5] | outcome [6] | outcome [7] | outcome [8] | outcome [9] | outcome [10] | outcome [11] | outcome [12] | outcome [13] | outcome [14] | outcome [15] | outcome [16]
active: activation [1] 104%

CCOC(=O)C1(CCOc2ccccc2)CCN(Cc2ccc3c(c2)OCCO3)CC1
active: activation [10] 74.5%
inactive: outcome [1] | outcome [2] | outcome [3] | outcome [4] | outcome [5] | outcome [6] | outcome [7] | outcome [8] | outcome [9] | outcome [11] | outcome [12] | outcome [13] | outcome [14] | outcome [15] | outcome [16]

Cc1ccn2cc(CCNC(=O)C3CC=CCC3C(=O)O)nc2c1 (stereo not given)
inactive: outcome [2] | outcome [3] | outcome [4] | outcome [5] | outcome [6] | outcome [7] | outcome [8] | outcome [9] | outcome [10] | outcome [11] | outcome [13] | outcome [14] | outcome [15] | outcome [16]
active: activation [1] 135% | activation [12] 59.9%

COc1ccc(C(CNC(=O)c2ccc(S(=O)(=O)N(C)C)cc2)N(C)C)cc1 (stereo not given)
inactive: outcome [3] | outcome [4] | outcome [5] | outcome [6] | outcome [7] | outcome [8] | outcome [9] | outcome [11] | outcome [12] | outcome [13] | outcome [14] | outcome [15] | outcome [16]
active: activation [1] 296% | activation [2] 179% | activation [10] 29%

COc1cc(OC)cc(C(=O)NCCCN2CCN(CCCNC(=O)c3cc(OC)cc(OC)c3)CC2)c1
inactive: outcome [3] | outcome [4] | outcome [5] | outcome [6] | outcome [7] | outcome [8] | outcome [9] | outcome [11] | outcome [13] | outcome [14] | outcome [15] | outcome [16]
active: activation [1] 121% | activation [2] 94% | activation [10] 31.5% | activation [12] 30.4%

CCN(CC)CCCOc1ccc(Cl)c(Cl)c1
active: potentiation [3] 31% | potentiation [4] 33% | activation [10] 48% | activation [12] 17.9% | potentiation [14] 21.3%
inactive: outcome [1] | outcome [2] | outcome [5] | outcome [6] | outcome [7] | outcome [8] | outcome [9] | outcome [11] | outcome [13] | outcome [15] | outcome [16]

Cc1ccc2c(C)c(C(=O)N(Cc3cccs3)C3CCS(=O)(=O)C3)oc2c1 (stereo not given)
active: activation [10] 34.5%
inactive: outcome [1] | outcome [2] | outcome [3] | outcome [4] | outcome [5] | outcome [6] | outcome [7] | outcome [8] | outcome [9] | outcome [11] | outcome [12] | outcome [13] | outcome [14] | outcome [15] | outcome [16]

O=C(O)c1ccc(-c2ccc(/C=c3/sc4nc5ccccc5n4c3=O)o2)cc1Cl
active: potentiation [4] 10% | activation [10] 218% | potentiation, percent of control [11] 166% | activation [12] 46.3% | activation [15] 40.9%
inactive: outcome [1] | outcome [2] | outcome [3] | outcome [5] | outcome [6] | outcome [7] | outcome [8] | outcome [9] | outcome [13] | outcome [14] | outcome [16]

Cc1onc(-c2ccccc2)c1C(=O)NC(=S)NNC(=O)c1ccco1
active: activation [1] 142% | activation [10] 30.5% | activation [12] 51.5%
inactive: outcome [2] | outcome [3] | outcome [4] | outcome [5] | outcome [6] | outcome [7] | outcome [8] | outcome [9] | outcome [11] | outcome [13] | outcome [14] | outcome [15] | outcome [16]
